Screening data from PubChem.
The list is not random: actives were taken first. Their share in the collection is about 2.3%.
LEDGF integ inh: blockers of LEDGF/p75-dependent integrase strand transfer – biochemical, TR-FRET, high throughput, primary screen | HIV-1 integrase (with human LEDGF/p75) | TR-FRET IN-LEDGF/p75 DNA integration, Eu/Cy5 | inhibition, % at 3.7 µM | 0.64% of 370,000 active | AID 743269, 2014;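 active means inhibition above the screen-wide mean plus 3 SD, cut at about 13% in these data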;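 further: signal is the Cy5 over europium emission ratio at 671 and 618 nm; 0% = plate median of compound wells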
PLCb3 inh: human PLC-beta3 inhibitors, primary screen, biochemical, fluorescence; Purified PLC-beta3, fluorogenic substrate; inhibition, % at 12.2 µM; 0.18% of 370,000 active; in the data active means inhibition above about 11%;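 further: 0% = median of compound wells on plate and 100% = full blocker control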
MBD2 DNA inh: inhibitors of MBD2 binding to methylated DNA, primary screen, biochemical, TR-FRET, DNA-binding domain, human | MBD2 binding to methylated oligonucleotide | inhibition, % at 4.4 µM | 0.31% of 370,000 active | AID 686964, 2013; in the data active means inhibition above about 13%
PLCg1 inh: PLC-gamma1 enzyme inhibitors, primary screen, biochemical, fluorescence, purified enzyme | inhibition, % at 12.2 µM | 0.84% of 370,000 active | fluorogenic substrate; in the data active means inhibition above about 9.5%
UHRF1 MBD2 ctr: UHRF1 methylated DNA binding inhibitors, primary screen, counter-screen for MBD2 inhibitor project, biochemical, TR-FRET, human UHRF1, single concentration | 0.75% of 370,000 active | E3 ubiquitin-protein ligase UHRF1 (Homo sapiens), Q96T88 | inhibition, % at 4.4 µM | UHRF1 binding to methylated oligo; in the data active means inhibition above about 21%;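 further: UHRF1 SRA domain binding a hemimethylated CpG hairpin DNA probe; 0% = median of test compound wells and 100% = reference inhibitor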
Starred values were filed as active, the others as inactive; i = inactive; ! = a repeat was not active.

SMILES | LEDGF integ inh | PLCb3 inh | MBD2 DNA inh | PLCg1 inh | UHRF1 MBD2 ctr
COC(=O)[C@H](Cc1ccccc1)N(Cc1cn(Cc2ccccc2)nn1)S(=O)(=O)c1ccccc1Br | -2 | 5 | 3 | 6 | 4
Cc1cc(/C=C(/C#N)c2nc3ccccc3[nH]2)c(C)n1-c1cc(C(=O)O)cc(C(=O)O)c1 | 13 | -145 | 1 | -103 | 23*
CCc1nnc(NC(=O)CCC(=O)N2CCN(Cc3ccc(C)cc3C)CC2)s1 | 4 | 1 | 5 | 14* | 1
CC(OC(=O)Cc1c[nH]c2ccccc12)C(=O)NC1CCCCC1C (configuration not stated) | 1 | -6 | 8 | 1 | 23*
O=C(OC12CCCN(C1)/C(=C/c1ccncc1)C2)C1CCCCC1 (configuration not stated) | -4 | -11 | 0 | -10 | -3
CC(=O)Nc1ccc(/C=N/OCC(=O)Nc2ccc(C)cc2)cc1 | 1 | -2 | 4 | 1 | 2
O=C(c1cc(Cl)cc(Cl)c1)N1CC[C@H]2[C@H](CCCN2Cc2cc(F)cc(F)c2)C1 | -2 | 0 | 2 | -2 | 0
COc1ccccc1C(=O)NC1CCCCN(Cc2ccc(OC(F)(F)F)cc2)C1=O (configuration not stated) | 4 | 0 | 4 | 0 | 0
Cn1cccc1C(C(=O)NC1CCCCC1)N(C(=O)Cc1cccs1)C1CC1 (configuration not stated) | -1 | -3 | 1 | 0 | 37*
CC(C)CC(c1nnnn1Cc1cccs1)N1CCN(c2nc3ccccc3s2)CC1 (configuration not stated) | 4 | 10 | 3 | 9.9* | 8
CC(C)(C)[C@H]1C=C(C(=O)NC2CC2)O[C@@H](OCc2ccc(CO)cc2)C1 | 1 | 4 | 2 | -1 | 3
COc1ccccc1Cc1c(C(C)(C)C)nc2ccc(C)cn12 | -2 | -23 | 2 | -18 | 23*
CC(C)(C)Nc1nc(C(N)=O)nc(N2CCOCC2)n1 | 5 | 4 | -1 | 5 | 2
O=C(C1CCN(c2ncnc3c2sc2cccc(F)c23)CC1)N1CCN(C(=O)C2CCCO2)CC1 (configuration not stated) | -1 | -100 | 0 | -73 | -2
COc1ccc(C(=O)OCCCN(C)C2CN(Cc3cn(Cc4ccccc4Cl)nn3)S(=O)(=O)C2)cc1OC (configuration not stated) | 0 | -2 | 3 | -1 | 7
O=S1(=O)c2ccc(N3CCCC3)cc2Oc2ccccc2CN1Cc1cn(Cc2ccccc2C(F)(F)F)nn1 | 0 | -5 | 3 | -1 | 1
COc1nc(-c2cccs2)cc(-c2ccc(C)cc2)c1C#N | 1 | -6 | 13 | -1 | 22*
O=C(O)CCNc1cc(N2CCN(C(=O)c3ccco3)CC2)c2noc3c2c1C(=O)c1ccccc1-3 | -1 | -9 | -10 | -1 | 12
C=CCN(C(=O)[C@@H](C1CC1)[C@@H](O)c1ccc2ccccc2c1)c1ccccc1 | -1 | 0 | 0 | -1 | -2
Cc1ccc(COC(=O)c2cccc(S(=O)(=O)N3CCCCC3)c2)cc1 | 0 | -8 | -2 | 0 | 1
O=C(Nc1ccc(C(F)(F)F)cc1)OC1CCC12CCCCC2 (configuration not stated) | 7 | 1 | 5 | 1 | -2
CCOc1ccc(CC(=O)N2N=C(C)CC2(O)C(F)(F)F)cc1 (configuration not stated) | -2 | 0 | 3 | -2 | 29*
OC(c1ccccc1)(c1ccccc1)C1CCN(CCCNc2ccccc2Br)CC1 | 2 | 2 | -4 | 5 | 0
CC1(C)CC(=O)C(C=Nc2ccc(O)cc2)=C(O)C1 | 0 | -14 | 1 | -14 | 2
O=Cc1ccc(N2Cc3ccccc3C2)cc1 | 18* | -13 | -4 | -6 | -14
C=C[C@H]1CN2CC[C@H]1C[C@@H]2[C@@H](O)c1ccnc2ccc(OC)cc12 | 0 | -9 | 4 | -3 | 42*!
Cc1[nH]c2ccccc2c1CN1CCc2ccccc2C1 | 8 | -36 | 14* | -25 | 21*
Cc1ccc(-c2cc(C(=O)N3CCOCC3)c3ccccc3n2)cc1 | -2 | -16 | -4 | -14 | 27*
COc1ccccc1NS(=O)(=O)c1cccc(C(=O)N2CCCC2)c1 | -8 | -2 | 1 | -1 | 43*
